The text below walks through data of the OligoGym collection.
Also: reference of the scale not given here.

The first assay deals with KLK5. Put plainly: pooled miR-30 sensor sort-seq; sequence = guide strand. As to conditions: shRNA.
For TTTCTGACTTAGCACGCTGATA, the sensor-assay potency score (higher = more potent) is -1.58. Still for that read-out and setting: in the case of TTCGTGTAGACACCCGGTCTGT it was -0.664; in that of TGAACATTCTCAACATCTCTGG, -0.405; in that of AACATTCTCAACATCTCTGGGA, 0.475.

In the case of TTGATGGGTCTGACATCTTTAG, the sensor-assay potency score (higher = more potent) is -1.51.

Sequence TTGATGATGCGGCTGCTGCTGT came in with a sensor-assay potency score (higher = more potent) of -0.719. Take TTGGGCCTTAGCAACAGCGCGG: the sensor-assay potency score (higher = more potent) is -0.877.

As for TTTTCTGACTTAGCACGCTGAT, the sensor-assay potency score (higher = more potent) was -0.837. The same measure, in the same setting: then ACTCTGAAAACTTTCTTCCTGC, with -0.332. Same read-out and setting: in the case of TAGAGAGACACGGTCAGCCCAA it was 0.0597; in that of TCTCGGGTAAGCATCCTCGCAC, -0.337.

The next assay deals with KPRP. The description is as above. As to conditions: shRNA.
In turn, AATCTCAACAGGACACCTCTGT yielded a sensor-assay potency score (higher = more potent) of 0.644.

Regarding TAGACTGACATTGAGCCTGGCC, the sensor-assay potency score (higher = more potent) is 0.158. The same measure, in the same setting: in the case of TAGACTGGCACTTCACCTGTGT it was 0.425.

The sequence TAGCCCTTGACTGAAACTGGGG returned a sensor-assay potency score (higher = more potent) of -0.902. Same read-out and setting: in the case of TCTTAGACTGACATTGAGCCTG it was -0.234; in that of TTGTCGTGGTAGAGGACGCGGG, -1.43; in that of TTGAACCACCACTTGGCTCTGG, 0.211. Still for that read-out and setting: in the case of TACTGAGGGAAACAGCTGCTGT it was -0.994; in that of TTTCTGTATAACAAACTGGAGC, -1.23; in that of TGGTCTTAGACTGACATTGAGC, -1.69.
